Assay results published in the supplement of paper PMC7695840.
Structures can show the parent of a compound that is named as a salt.

What was measured:
[1] = system: Staphylococcus aureus MW2 delta-mecA (mecA-); experiment: normalized GFP fluorescence (growth of mecA- strain) (fraction of control range); higher = more growth of mecA- strain; details: compound concentration: 150 uM; cefoxitin: subinhibitory; fluorescent label: GFP
In short: (§1)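 Pre-induced S. aureus MW2 mecA+ (DsRed) and ΔmecA (GFP) cells were mixed 1:1 in LB with a daily-set subinhibitory cefoxitin dose. They were dispensed at 5 µL/well onto 150 μM compound (1.5% DMSO) in 1536-well plates, single replicate. Growth was 20 h at 37 °C, 90% humidity, unshaken, and DsRed (540/590) and GFP (485/520) were then read. Each channel was scaled per plate between the medians of the single-strain controls. Plates with high No Treatment ratios and rows with DsRed/GFP >10 were excluded.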

[2] = system: Staphylococcus aureus MW2 (mecA+); experiment: normalized DsRed fluorescence (growth of mecA+ strain) (fraction of control range); higher = more growth of mecA+ strain; details: compound concentration: 150 uM; cefoxitin: subinhibitory; fluorescent label: DsRed
In short: as §1

| Structure (SMILES) | normalized GFP fluorescence [1] | normalized DsRed fluorescence [2] |
| --- | --- | --- |
| O=C(O)CCCCCCCC(=O)O | 0.422 | 0.443 |
| OC[C@H]1O[C@@H](n2cnc3c2N=CNC[C@H]3O)C[C@@H]1O [Pentostatin] | 0.461 | 0.689 |
| N[C@@H](Cc1cc(I)c(Oc2cc(I)c(O)c(I)c2)c(I)c1)C(=O)O | 0.297 | 0.575 |
| CCNC(=O)CCC/C=C\C[C@@H]1[C@@H](/C=C/[C@@H](O)CCc2ccccc2)[C@H](O)C[C@@H]1O [Bimatoprost] | 0.224 | 0.865 |
| CCC1(c2ccccc2)NC(=O)N(C)C1=O (stereo not given) | 0.794 | 0.963 |
| CN1CCN(CC(=O)N2c3ccccc3C(=O)Nc3cccnc32)CC1 | 0.28 | 0.759 |
| CC(=O)O[C@]1(C(C)=O)CC[C@H]2[C@@H]3C[C@H](C)C4=CC(=O)CC[C@]4(C)[C@H]3CC[C@@]21C | 0.145 | 0.759 |
| NCCCCCC(=O)O | 0.967 | 0.727 |
| CCOC(=O)n1ccn(C)c1=S [Carbimazole] | 0.708 | 0.813 |
| Nc1ccc(S(=O)(=O)Nc2ccccn2)cc1 | 0.364 | 0.542 |
| C[C@@H]1CC(=O)NN=C1c1ccc(NN=C(C#N)C#N)cc1 [Levosimendan] | 0.00346 | 0.512 |
| CC(C)(C)NC(=O)[C@H]1CC[C@H]2[C@@H]3CC[C@H]4NC(=O)C=C[C@]4(C)[C@H]3CC[C@]12C | 0.27 | 0.691 |
| COc1cc2c(cc1OC)CC(=O)N(CCCN(C)C[C@H]1Cc3cc(OC)c(OC)cc31)CC2 [Ivabradine HCl (Procoralan)] | 0.478 | 0.555 |
| Cc1cccc(C)c1NC(=O)C(C)N (stereo not given) | 0.842 | 0.486 |
| Cc1cc(C(C)(C)C)cc(C)c1CC1=NCCN1 | 0.345 | 0.52 |
| CN(C)CC[C@@H](c1ccc(Cl)cc1)c1ccccn1 | 0.307 | 0.588 |
| CC(C)(Sc1cc(C(C)(C)C)c(O)c(C(C)(C)C)c1)Sc1cc(C(C)(C)C)c(O)c(C(C)(C)C)c1 | 0.792 | 0.839 |
| CN1CCCN=C1COC(=O)C(O)(c1ccccc1)C1CCCCC1 (stereo not given) | 0.399 | 0.63 |
| O=c1n(CCCN2CCN(c3cccc(Cl)c3)CC2)nc2ccccn12 | 0.187 | 1.1 |
| C[N+](C)(C)CCOC(N)=O | 0.245 | 0.816 |
